Our source for the growth values is PubChem BioAssay (NCI).

Compounds without any hit were thinned out: in the full panel of roughly 83,000, 20% have a hit.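 Activity criterion: percent growth below 10, measured after cells in 96-well plates were exposed to a single compound concentration for 48 hours.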 Unmarked numbers belong to inactive results. Calls of active or inactive are those of the source.

Among the test systems are SR leukemia; OVCAR-8 ovarian; OVCAR-4 ovarian; SK-OV-3 ovarian; IGROV1 ovarian; OVCAR-3 ovarian; HS 578T breast; T-47D breast; BT-549 breast; MDA-MB-435 melanoma; SW-620 colon; MCF7 breast; HCC-2998 colon; KM12 colon; MDA-MB-468 breast; RPMI-8226 leukemia; OVCAR-5 ovarian; NCI/ADR-RES ovarian; HCT-116 colon.
Holding throughout (test): NCI-60 one-dose screen, 48 h (100 = growth as untreated, 0 = no growth, -100 = all killed)
What all share (conditions): 10 µM unless noted

For `COc1cc(OC)c2c3nc4cc(C)c(C)cc4nc3n(CCN(C)C)c2c1`, the growth in the assay on SR leukemia was 0.994% (active); with OVCAR-8 ovarian, -0.293% (active); with OVCAR-4 ovarian, 63.3%; in the assay with SK-OV-3 ovarian, 103%; in the assay with IGROV1 ovarian it was 55.5%; with OVCAR-3 ovarian, 97.7%. Moreover, the growth was 84.2% with HS 578T breast; 60.7% in the assay with T-47D breast; 78.9% in the assay with BT-549 breast; 87.8% with MDA-MB-435 melanoma; 35.3% with SW-620 colon; -17.2% (active) in the assay with MCF7 breast. Further, the values for the growth in the assay on HCC-2998 colon, in the assay with KM12 colon and with MDA-MB-468 breast were 77.1%, 84.7% and 65.6%, respectively.

Turning to `NC(=S)Nc1cccc(NC(N)=S)c1`, the growth in the assay on RPMI-8226 leukemia is 109%; in the assay with OVCAR-8 ovarian, 94%; in the assay with OVCAR-5 ovarian, 104%; with OVCAR-4 ovarian it was 94.6%; in the assay with SK-OV-3 ovarian, 126%; in the assay on IGROV1 ovarian, 97.5%. Also, the growth in the assay on OVCAR-3 ovarian is 88.5%; in the assay with HS 578T breast it was 105%; with NCI/ADR-RES ovarian it was 97.6%; in the assay with T-47D breast it was 86.8%; in the assay with BT-549 breast it was 115%; in the assay with MDA-MB-435 melanoma it was 97.3%. The growth in the assay with SW-620 colon is 107%; in the assay with MCF7 breast, 91.7%; in the assay on HCT-116 colon it was 107%; in the assay on HCC-2998 colon, 117%; with KM12 colon, 87.6%; with MDA-MB-468 breast it was 86.5%.

As for `NS(=O)(=O)c1ccc(-n2cc(-c3cccc(NC(=O)c4cc(Cl)cc(Cl)c4)c3)nn2)cc1`, the growth in the assay with RPMI-8226 leukemia is 92.6%; with OVCAR-8 ovarian it was 26.8%; in the assay with OVCAR-5 ovarian it was 81.2%; in the assay on OVCAR-4 ovarian it was 73.6%; in the assay on SK-OV-3 ovarian it was 90.2%; in the assay on IGROV1 ovarian, 101%. Moreover, the growth in the assay on OVCAR-3 ovarian is 48.2%; in the assay on HS 578T breast, 89.2%; in the assay with NCI/ADR-RES ovarian it was 92.7%; with T-47D breast, 48%; in the assay with MDA-MB-435 melanoma, 50.4%; with SW-620 colon, 54.7%. For the same compound, the growth in the assay on MCF7 breast was 37.1%; in the assay on HCT-116 colon, 45.4%; in the assay on HCC-2998 colon, 51%; in the assay with KM12 colon it was 2.24% (active).

`O=C(C1=CNC(=S)NC1c1ccc(O)cc1)c1cc2ccccc2oc1=O` (stereo unspecified): the growth was 75.5% with SR leukemia; 100% in the assay on OVCAR-8 ovarian; 96.1% in the assay on OVCAR-4 ovarian; 93.2% with SK-OV-3 ovarian; 108% with IGROV1 ovarian; 101% with OVCAR-3 ovarian. For the same compound, the growth in the assay on HS 578T breast is 97.8%; in the assay on NCI/ADR-RES ovarian, 106%; in the assay on T-47D breast, 112%; with BT-549 breast it was 83.7%; with MDA-MB-435 melanoma, 105%; with SW-620 colon it was 104%. Besides, the growth with HCT-116 colon was 101%; in the assay with HCC-2998 colon it was 102%; in the assay on KM12 colon, 95.8%; with MDA-MB-468 breast, 99.5%.

Regarding `c1ccc(-c2csc(Nc3cccc(Nc4nc(-c5ccccc5)cs4)c3)n2)cc1`, the growth with RPMI-8226 leukemia is 49.3%; with OVCAR-8 ovarian, 39.9%; in the assay on OVCAR-5 ovarian it was 64.5%; in the assay on OVCAR-4 ovarian it was 37.6%; in the assay on SK-OV-3 ovarian, 97.5%; in the assay with IGROV1 ovarian it was 34.1%. Moreover, the growth was 53.2% in the assay on OVCAR-3 ovarian; 56.5% in the assay on HS 578T breast; 26.1% in the assay on NCI/ADR-RES ovarian; 24% in the assay with T-47D breast; 31.7% in the assay with BT-549 breast; 44.7% in the assay with MDA-MB-435 melanoma. Besides, the growth in the assay on SW-620 colon is 66.2%; with MCF7 breast, 15.6%; in the assay with HCT-116 colon it was 40%; in the assay with HCC-2998 colon, 35.5%; in the assay on KM12 colon, 1.06% (active); in the assay on MDA-MB-468 breast it was 39.2%.

In the case of `CN1CCN(c2ccc3c(c2)nc(NNC(=O)c2cnccn2)c2cccn23)CC1`, the growth was 5.23% (active) with RPMI-8226 leukemia; -79.4% (active) in the assay on OVCAR-8 ovarian; -25% (active) with OVCAR-5 ovarian; -37.6% (active) with OVCAR-4 ovarian; -51.3% (active) in the assay with SK-OV-3 ovarian; 12.4% in the assay with IGROV1 ovarian. Besides, the growth in the assay on OVCAR-3 ovarian was -19.7% (active); in the assay on HS 578T breast, 34.1%; with NCI/ADR-RES ovarian, -10% (active); in the assay with T-47D breast, -55.6% (active); in the assay with MDA-MB-435 melanoma, 5.71% (active); with SW-620 colon, 9.85% (active). Moreover, the growth in the assay on MCF7 breast was -39.1% (active); in the assay on HCT-116 colon it was -52.1% (active); in the assay on HCC-2998 colon it was -44.5% (active); in the assay on KM12 colon, 1.89% (active); with MDA-MB-468 breast, -42.2% (active).

Turning to `O=C(O)c1ccc(-c2ccc(/C=N/NC(=O)c3[nH]c4ccc(Br)cc4c3-c3ccccc3)s2)cc1`, the growth is 0.386% (active) with SR leukemia; 20.2% in the assay on OVCAR-8 ovarian; 35.5% with OVCAR-5 ovarian; 22.5% in the assay on OVCAR-4 ovarian; 16.8% in the assay on SK-OV-3 ovarian; 14.7% in the assay with IGROV1 ovarian. The growth with OVCAR-3 ovarian is 2.13% (active); in the assay on NCI/ADR-RES ovarian, 19.9%; in the assay on T-47D breast, 16%; in the assay on BT-549 breast, 8.87% (active); in the assay on MDA-MB-435 melanoma it was 4.27% (active); in the assay on MCF7 breast it was 7.47% (active). The growth was 11.1% with HCT-116 colon, -66% (active) with HCC-2998 colon, -14.8% (active) in the assay with KM12 colon and 3.12% (active) in the assay with MDA-MB-468 breast.

For `COc1cc(NC(=O)c2cccc(C3CCc4c(cc(OC)c(OC)c4OC)O3)c2)cc(OC)c1OC` (stereo unspecified), the growth in the assay on RPMI-8226 leukemia is 16.2%; with OVCAR-8 ovarian, 5.15% (active); in the assay with OVCAR-5 ovarian it was 51.4%; in the assay on OVCAR-4 ovarian, 31.6%; with SK-OV-3 ovarian, 32.4%; in the assay with IGROV1 ovarian it was 13.8%. The growth in the assay on OVCAR-3 ovarian was 7.51% (active); in the assay on HS 578T breast, -8.84% (active); with NCI/ADR-RES ovarian, 16.9%; in the assay with T-47D breast, 14.5%; in the assay on BT-549 breast, -6.89% (active); in the assay with MDA-MB-435 melanoma, 2.46% (active). Besides, the growth in the assay with SW-620 colon is 46.1%; with MCF7 breast it was 3.71% (active); in the assay with HCT-116 colon, 8.03% (active); in the assay with HCC-2998 colon it was 64.8%; in the assay with KM12 colon it was 0.726% (active); with MDA-MB-468 breast it was 29.3%.

For the compound `CN(C)c1nc(NCCNS(=O)(=O)c2ccc(C3=Nc4c(N)nc(N)nc4NC(c4ccc(C(F)(F)F)cc4)C3)cc2)nc(Nc2ccc(F)cc2)n1` (stereo unspecified), the growth in the assay on SR leukemia is -23.2% (active); in the assay on OVCAR-8 ovarian it was 32.8%; in the assay with OVCAR-5 ovarian, 29.5%; in the assay with SK-OV-3 ovarian, 49.8%; with IGROV1 ovarian it was 35.8%; in the assay with OVCAR-3 ovarian, 23%. In addition, the growth with HS 578T breast is 27.1%; in the assay on NCI/ADR-RES ovarian, 92.9%; in the assay with T-47D breast, 9.22% (active); in the assay on BT-549 breast, 19.3%; in the assay with MDA-MB-435 melanoma it was 9.17% (active); with SW-620 colon it was 11.7%. In addition, the growth with MCF7 breast was -28.2% (active); in the assay on HCT-116 colon, 2.12% (active); in the assay on HCC-2998 colon it was -32.1% (active); in the assay with KM12 colon it was -4.83% (active); in the assay with MDA-MB-468 breast, -46.2% (active).
